“And” between values parts separate entries of the source, which are not always exact repeats. Identical values can stand only once. Records with an inconclusive call do not appear. More than one record can exist for a structure, and the calls need not agree. The source made the active and inactive calls. Unless noted, calls follow the shape of the dose curve; as a rule, active = well fitted curve in the direction sought with a large enough effect in the repeat runs; inconclusive = weak or mixed curves; inactive = no such curve, though single readings can be large; an effect the other way counts as inactive or inconclusive.

Data on 22 compounds can be found in PubChem BioAssay (Tox21).

Experiment [1] in a line: qHTS assay for small molecule agonists of the p53 signaling pathway (AID 651631; calls by dose curve; also: nearly all actives have a fitted effect of over 15% in size; also: potency is read from the fitted curve at half-maximal effect). Put shortly: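 We treat p53RE-bla HCT-116 cells with compounds for 16 h at 37 °C, add LiveBLAzer B/G FRET substrate for 2 h at room temperature, and measure fluorescence intensity.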
Background: qHTS replaces the single test concentration by a dilution series.

Experiment [2] in a line: qHTS assay for small molecules that induce genotoxicity in human embryonic kidney cells expressing luciferase-tagged ATAD5 (AID 651632). Also: nearly all actives have a fitted effect of over 15% in size. Also: potency is read from the fitted curve at half-maximal effect. Put shortly:
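Luminescent reporter readout, HEK293T ATAD5-luc line: 16 hr drug exposure (37C, 5% CO2) followed by Amplite, 30 min RT.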

Experiment [3] is described as follows: qHTS assay for small molecule agonists of the p53 signaling pathway - cell viability (AID 651633; calls by dose curve; also: nearly all actives have a fitted effect of over 30% in size; also: potency is read from the fitted curve at half-maximal effect). Put shortly: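 Viability counter-read: CellTiter-Glo luminescence (30 min, room temperature) in the same p53RE-bla plates. These plates had been exposed to compounds for 16 h at 37 C.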
A short description of experiment [4]: qHTS assay for small molecules that induce genotoxicity in human embryonic kidney cells expressing luciferase-tagged ATAD5 - cell viability (AID 651634; calls by dose curve; also: nearly all actives have a fitted effect of over 25% in size; also: potency is read from the fitted curve at half-maximal effect). The gist of the method: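 Viability read: CellTiter-Fluor fluorescence, 30 min at 37C. Cells: HEK293T, luciferase-tagged ATAD5. Exposure: 15.5 hr, 37C, 5% CO2, compound or DMSO vehicle.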
A short description of experiment [5]: qHTS assay for small molecule disruptors of the mitochondrial membrane potential - cell viability (AID 720634; calls by dose curve; also: nearly all actives have a fitted effect of over 20% in size; also: potency is read from the fitted curve at half-maximal effect). The gist of the method: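 HepG2, 1 hr compound, 37 C. ATP luminescence via CellTiter-Glo, 30 min RT, same well as m-MPI.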
A short description of experiment [6]: qHTS assay for small molecule disruptors of the mitochondrial membrane potential (AID 720635). Also: potency is read from the fitted curve at half-maximal effect. The gist of the method:
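Mitochondrial membrane potential tracked with Mito-MPS dye, red aggregates (ex 540/em 590 nm) against green monomers (ex 490/em 535 nm). Compound treatment 1 hr at 37C, dye 30 min in HepG2.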

Experiment [7] in a line: qHTS assay to test for compound auto fluorescence at 590 nm (red) in HepG2 cells (AID 720674). The gist of the method: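 1 hr compound incubation on HepG2 cells, 37 C, 5% CO2; plate read ex 540 nm / em 590 nm; intensities reported as Rose Bengal sodium equivalents.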
The nature of experiment [8]: qHTS assay to test for compound auto fluorescence at 535 nm (green) in HepG2 cells (AID 720675).
Experiment [9] in a line: qHTS assay to test for compound auto fluorescence at 460 nm (blue) in HEK293 cells (AID 720678). The gist of the method: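 HEK293 cells (2,000 per well, medium with 10% dialyzed FBS) attached for 4-5 hr at 37C, then received compound and stood overnight at 37C, 5% CO2. Blue fluorescence was read at Ex/Em 405/460 nm and expressed relative to triamterene.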
The nature of experiment [10]: qHTS assay to test for compound auto fluorescence at 590 nm (red) in HEK293 cells (AID 720679). The gist of the method:
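HEK293 cells (2,000/well, medium with 10% dialyzed FBS) attached for 4-5 hr at 37C, received 23 nL compound and were incubated overnight at 37C, 5% CO2. Red fluorescence was then read at 540/590nm Ex/Em, referenced to Rose Bengal sodium.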

For the compound `CC(C)Cc1ccccc1`, the Potency result in experiment [1], in experiment [2], in experiment [3], in experiment [4], in experiment [5] and in [6] was “inactive” in each case. The Potency entry in [9] is “inactive”. Also, the outcome in experiment [7] and in [8] was inactive.
With `Cc1ccc(N)c(S(=O)(=O)O)c1`, the Potency entry in experiment [1], in experiment [2], in experiment [3], in experiment [4], in experiment [5] and in experiment [6] was “inactive” throughout. Besides, the Potency result in experiment [9] is “inactive”. Moreover, the compound was called inactive in [7] and in experiment [8].
For the compound `OCCOCCOCCOCCO`, the Potency entry in experiment [1], in experiment [2], in experiment [3], in experiment [4], in [5] and in experiment [6] was “inactive” in each case. For the same compound, in experiment [9], the Potency entry is “inactive”. Moreover, the outcome in experiment [7] and in experiment [8] was inactive.
On to `CCOC(=O)/C=C\C(=O)OCC`, for which the Potency entry in experiment [1], in experiment [2], in [3], in experiment [4], in [5] and in experiment [6] was “inactive” throughout. The Potency result in [9] is “inactive”. Further, the compound was classed as inactive in experiment [7], in experiment [8] and in experiment [10].
As to `Clc1cc(Cl)c(Cl)cc1Cl`, the Potency entry in experiment [1], in [2], in [3], in experiment [4], in experiment [5] and in experiment [6] was “inactive” throughout. The Potency result in experiment [9] was “inactive”. The outcome in [7] and in [8] was inactive.
Consider `Oc1ccc(OCc2ccccc2)cc1`, for which the Potency in [1] is 9.02 µM (active); in experiment [2], 12.7 µM (active); in [6], 10.1 µM (active) and 23.8 µM (active). Moreover, the Potency entry in experiment [3], in experiment [4], in experiment [5] and in experiment [9] was “inactive” throughout. Besides, the result in experiment [7] and in experiment [8] was inactive.
For `CCCCC(CC)C(=O)OCCOCCOCCOC(=O)C(CC)CCCC` (centres undefined), the Potency entry in experiment [1], in [2], in experiment [3], in experiment [4], in [5] and in experiment [9] was “inactive” each time. Also, the Potency entry in experiment [6] is “inactive and 15.4 µM (active)”. In addition, the compound was classed as inactive in [7] and in experiment [8].
Take `COC(=O)c1ccccc1O`: the Potency entry in experiment [1], in [2], in [3], in experiment [4], in experiment [5] and in experiment [6] was “inactive” throughout. In addition, in [9], the Potency result is “inactive”. Besides, the compound was classed as inactive in experiment [7], in experiment [8] and in experiment [10].
Regarding `CC(C)(CO)COC(=O)C(C)(C)CO`, the Potency result in experiment [1], in experiment [2], in experiment [3], in experiment [4], in [5] and in experiment [6] was “inactive” each time. Besides, the Potency entry in experiment [9] is “inactive”. For the same compound, the compound was classed as inactive in experiment [7], in [8] and in experiment [10].
With `CN(C)c1ccc(C(=N)c2ccc(N(C)C)cc2)cc1`, the Potency was 4.28 µM (active) and 5.88 µM (active) in experiment [1]; 48 µM (active) and 46.7 µM (active) in experiment [4]; 27 µM (active) and 46.7 µM (active) in experiment [6]. The Potency entry in experiment [2], in [3], in [5] and in experiment [9] was “inactive” in each case. Moreover, the compound was classed as inactive in experiment [7], in experiment [8] and in experiment [10].
As to `O=C(Cl)c1c(Cl)c(Cl)c(C(=O)Cl)c(Cl)c1Cl`, the Potency entry in [1], in experiment [2], in experiment [3], in experiment [4], in [5] and in [6] was “inactive” each time. Further, the Potency entry in experiment [9] is “inactive”. Besides, the result in experiment [7], in [8] and in experiment [10] was inactive.
In the case of `Cc1cc(O)c2c(c1)C(=O)c1cc(O)cc(O)c1C2=O`, the Potency was 10.6 µM (active) in experiment [1]; “inactive and 61.1 µM (active)” in experiment [3]; 23.8 µM (active) and 54.5 µM (active) in experiment [4]; 15 µM (active) in experiment [5]; 1.68 µM (active) and 545 nM (active) in experiment [6]. Also, the Potency entry in experiment [2] and in experiment [9] was “inactive” in each case. For the same compound, the compound was classed as inactive in [7] and in [8].
As for `C=CC(=O)OCCCCCCCC(C)C`, the Potency result in [1], in experiment [2], in [3], in experiment [4], in experiment [5] and in [6] was “inactive” in each case. For the same compound, the Potency result in experiment [9] is “inactive”. Also, the compound was classed as inactive in experiment [7], in [8] and in experiment [10].
For `O=C(Oc1ccccc1)c1ccc(O)cc1`, the Potency result in experiment [1], in experiment [2], in [3], in experiment [4] and in experiment [9] was “inactive” in each case. The Potency in [5] and in experiment [6] was 61.1 µM (active) throughout. Besides, the compound was classed as inactive in experiment [7], in [8] and in [10].
Take `CCc1ccc(O)cc1`: the Potency result in experiment [1], in [2], in experiment [3], in [4], in experiment [5] and in [9] was “inactive” in each case. Besides, in experiment [6], the Potency was 54.7 µM (active). Moreover, the compound was called inactive in [7], in experiment [8] and in experiment [10].
In the case of `O=C1O[C@H](CO)[C@@H](O)[C@H](O)[C@H]1O`, the Potency result in experiment [1], in [2], in [3], in experiment [4], in experiment [5] and in experiment [6] was “inactive” each time. Further, the Potency result in [9] is “inactive”. In addition, the compound was classed as inactive in [7], in experiment [8] and in [10].
For the compound `Cc1cc(=O)[nH]c(C(C)C)n1`, the Potency entry in experiment [1], in experiment [2], in [3], in [4], in experiment [5] and in experiment [6] was “inactive” in each case. Also, the Potency result in experiment [9] was “inactive”. Further, the compound was classed as inactive in [7], in [8] and in experiment [10].
Turning to `CCCCOCCO`, the Potency result in experiment [1], in [2], in experiment [3], in experiment [4], in [5] and in experiment [6] was “inactive” throughout. Besides, the Potency entry in experiment [9] is “inactive”. The compound was called inactive in [7] and in experiment [8].
Take `NCCc1ccc(O)c(O)c1`: the Potency entry in experiment [1], in [2], in experiment [3], in experiment [4], in experiment [5] and in experiment [6] was “inactive” throughout. In addition, the Potency result in experiment [9] is “inactive”. Further, the call in experiment [7] and in experiment [8] was inactive.
For `Nc1cc(-c2ccncc2)c[nH]c1=O`, the Potency entry in experiment [1], in experiment [2], in experiment [3], in experiment [4], in experiment [5] and in experiment [6] was “inactive” throughout. The Potency entry in [9] is “inactive”. For the same compound, the outcome in experiment [7] and in experiment [8] was inactive.
For `O=[N+]([O-])c1cccc(Cl)c1`, the Potency entry in [1], in experiment [2], in experiment [3], in [4], in [5] and in experiment [6] was “inactive” in each case. Moreover, in [9], the Potency entry was “inactive”. Moreover, the call in [7], in experiment [8] and in experiment [10] was inactive.
Regarding `Cn1c([N+](=O)[O-])cnc1COC(N)=O`, the Potency result in experiment [1], in [2], in [3], in experiment [4], in experiment [5] and in experiment [6] was “inactive” in each case. Also, in [9], the Potency result is “inactive”. Moreover, the call in [7] and in experiment [8] was inactive.
